Test results taken from PubChem BioAssay AID602261 (Sanford-Burnham Center for Chemical Genomics, 2012).
“And” between values parts separate entries of the source, which are not always exact repeats. Equal entries are not always repeated. Among all 360,000 compounds or so, about 2,400 (0.67%) were called active.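 How the source made its calls: active means compounds whose normalised, plate-corrected inhibition of enzyme fluorescence in the single-dose primary screen is 50% or more; inactive means the rest.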 What follows is part of a selection rich in actives, with near analogues and random picks from the rest.

Each compound was assayed against Fatty acid synthase (Homo sapiens) (UniProt P49327) (assay: inhibition of human FAS-TE enzyme activity – biochemical, fluorescence intensity, uHTS, primary screen (AID 602261;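 further: 0% = DMSO with enzyme and 100% = substrate without enzyme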)). Conditions: recombinant FAS-TE, OMFH fluorogenic substrate, fluorescence endpoint; at 15 µM; active compounds read high.
Chain of Fatty acid synthase (Homo sapiens) (P49327 whole entry, looked up): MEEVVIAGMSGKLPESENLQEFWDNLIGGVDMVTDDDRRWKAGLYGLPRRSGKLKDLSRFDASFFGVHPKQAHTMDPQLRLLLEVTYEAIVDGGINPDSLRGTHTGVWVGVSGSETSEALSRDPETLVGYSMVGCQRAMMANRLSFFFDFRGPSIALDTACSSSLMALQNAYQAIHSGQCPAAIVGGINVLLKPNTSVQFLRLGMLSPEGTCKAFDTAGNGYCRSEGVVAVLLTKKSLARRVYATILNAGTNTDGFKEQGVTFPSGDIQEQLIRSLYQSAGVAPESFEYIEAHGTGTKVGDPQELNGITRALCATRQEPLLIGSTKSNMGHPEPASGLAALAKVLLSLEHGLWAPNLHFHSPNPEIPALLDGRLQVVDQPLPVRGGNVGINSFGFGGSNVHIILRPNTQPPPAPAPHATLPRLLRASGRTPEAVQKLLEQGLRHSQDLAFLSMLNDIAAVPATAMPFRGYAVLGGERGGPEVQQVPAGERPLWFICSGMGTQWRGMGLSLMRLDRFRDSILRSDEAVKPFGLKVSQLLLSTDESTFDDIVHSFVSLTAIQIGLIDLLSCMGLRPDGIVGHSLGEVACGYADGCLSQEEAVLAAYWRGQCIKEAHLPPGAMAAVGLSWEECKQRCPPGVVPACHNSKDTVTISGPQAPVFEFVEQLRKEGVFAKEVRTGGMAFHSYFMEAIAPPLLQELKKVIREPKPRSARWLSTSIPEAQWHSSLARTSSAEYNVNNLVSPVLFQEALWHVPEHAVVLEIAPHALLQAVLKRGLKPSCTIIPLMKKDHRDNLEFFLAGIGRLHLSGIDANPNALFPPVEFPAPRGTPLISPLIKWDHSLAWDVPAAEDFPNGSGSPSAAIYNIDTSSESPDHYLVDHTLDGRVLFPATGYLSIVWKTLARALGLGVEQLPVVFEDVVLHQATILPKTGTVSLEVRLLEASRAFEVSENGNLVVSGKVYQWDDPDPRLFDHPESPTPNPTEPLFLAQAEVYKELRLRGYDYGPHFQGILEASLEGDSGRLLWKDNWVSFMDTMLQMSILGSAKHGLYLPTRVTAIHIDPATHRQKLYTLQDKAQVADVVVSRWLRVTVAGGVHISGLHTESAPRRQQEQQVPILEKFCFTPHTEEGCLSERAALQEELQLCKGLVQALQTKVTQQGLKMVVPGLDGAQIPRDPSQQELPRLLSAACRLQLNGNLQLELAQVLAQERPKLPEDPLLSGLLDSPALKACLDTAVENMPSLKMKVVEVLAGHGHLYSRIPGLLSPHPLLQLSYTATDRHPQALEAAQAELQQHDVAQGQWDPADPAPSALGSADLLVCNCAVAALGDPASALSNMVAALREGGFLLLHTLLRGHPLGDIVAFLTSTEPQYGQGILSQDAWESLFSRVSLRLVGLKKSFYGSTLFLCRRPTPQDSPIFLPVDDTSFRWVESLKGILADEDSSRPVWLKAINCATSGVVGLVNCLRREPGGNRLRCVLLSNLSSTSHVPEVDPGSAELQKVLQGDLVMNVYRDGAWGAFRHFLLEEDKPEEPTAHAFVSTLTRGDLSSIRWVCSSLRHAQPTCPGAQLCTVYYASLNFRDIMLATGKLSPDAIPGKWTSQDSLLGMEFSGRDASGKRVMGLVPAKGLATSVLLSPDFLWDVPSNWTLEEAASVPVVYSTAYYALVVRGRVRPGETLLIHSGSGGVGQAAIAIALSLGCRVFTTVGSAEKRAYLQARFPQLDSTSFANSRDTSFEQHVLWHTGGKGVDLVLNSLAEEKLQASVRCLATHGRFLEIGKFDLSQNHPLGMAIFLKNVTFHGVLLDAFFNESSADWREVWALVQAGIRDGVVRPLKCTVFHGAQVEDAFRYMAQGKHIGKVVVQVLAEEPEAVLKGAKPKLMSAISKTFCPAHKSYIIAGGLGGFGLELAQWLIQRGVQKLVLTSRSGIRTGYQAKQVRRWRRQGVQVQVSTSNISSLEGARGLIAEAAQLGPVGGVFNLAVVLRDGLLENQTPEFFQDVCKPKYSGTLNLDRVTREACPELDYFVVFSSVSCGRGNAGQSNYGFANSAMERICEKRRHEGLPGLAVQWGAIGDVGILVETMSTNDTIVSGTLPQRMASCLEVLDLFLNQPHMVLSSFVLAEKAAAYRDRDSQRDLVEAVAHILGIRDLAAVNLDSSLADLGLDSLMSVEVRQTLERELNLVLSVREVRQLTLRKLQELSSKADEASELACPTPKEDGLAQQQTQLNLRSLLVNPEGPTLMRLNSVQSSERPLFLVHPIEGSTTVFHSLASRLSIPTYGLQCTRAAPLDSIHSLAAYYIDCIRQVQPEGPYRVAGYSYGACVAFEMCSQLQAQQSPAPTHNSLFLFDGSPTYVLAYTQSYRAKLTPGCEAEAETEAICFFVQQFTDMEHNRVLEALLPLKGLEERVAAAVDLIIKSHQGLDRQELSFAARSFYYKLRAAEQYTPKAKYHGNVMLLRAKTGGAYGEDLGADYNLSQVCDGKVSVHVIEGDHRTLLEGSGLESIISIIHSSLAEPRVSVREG
In the case of `CCCN1Cc2cccc(C(=O)NCc3ccccc3)c2C1=O`, the inhibition was -0.8% (inactive).
In the case of `C=C(Cl)COC(=O)C1C2C=CC(C2)C1C(=O)O` (stereo not given), the inhibition was -6.6% (inactive).
In the case of `CC[C@]12c3[nH]c4ccc(OC)cc4c3CCN1C(=O)C(CC(=O)NCc1ccco1)C[C@@H]2C(=O)N1CCN(C(=O)C2CC2)CC1` (stereo not given in full), the inhibition was -7.3% (inactive).
For `COc1ccc(/C=C/C(=O)c2cc(Br)ccc(=O)c2O)cc1`, the inhibition was 6.9% (inactive).
In the case of `COc1ccc(-c2csc3nc(-c4ccccc4F)oc(=O)c23)cc1OC`, the inhibition was 65.3% (active).
For `O=C1[C@H]2[C@@H](c3ccc(F)cc3)N3C(=O)N(c4ccc(C(F)(F)F)cc4)C(=O)[C@@]3(Cc3ccccc3)[C@H]2C(=O)N1C1CCCCC1`, the inhibition was 91.3% (active).
With `CCN1CCN(c2sc(S(C)(=O)=O)nc2S(=O)(=O)c2ccc(Cl)cc2)CC1` the inhibition was -2.8% (inactive).
With `CCOC(=O)C1=C(N)N(c2ccc(C)cc2)C2=C(C(=O)CCC2)C1c1cccs1` (stereo not given) the inhibition was 20.7% (inactive).
For `CCCCCCN1CCN(C2CN(Cc3cn(Cc4ccc(F)cc4)nn3)S(=O)(=O)C2)CC1` (stereo not given), the inhibition was -7.8% (inactive).
For `CCOc1ccc2[nH]c(=S)sc2c1`, the inhibition was -1.4% (inactive).
In the case of `Cn1c(=O)[nH]c(=O)c2c1nc(NCCCn1ccnc1)n2Cc1cccc(Br)c1`, the inhibition was -2.6% (inactive).
`COc1ccc(-c2cc(=O)oc3cc(OCC(=O)N(C)C4CCS(=O)(=O)C4)ccc23)cc1` (stereo not given) was tested, and the inhibition was -3.1% (inactive).
With `CCCCCOC(=O)c1ccc(N2C(=O)C3C4C=CC(C4)C3C2=O)cc1` (stereo not given) the inhibition was 83.5% (active).
In the case of `O=C(O)CCS(=O)(=O)c1ccc(-c2ccccc2)cc1`, the inhibition was -1.5% (inactive).
For `CC(C)=CCc1ccc(O)c(=O)cc1C(C)C`, the inhibition was -0.3% (inactive).
In the case of `Cc1cc(Cl)ccc1OCCCC(=O)Nc1cccc(-n2cnnn2)c1`, the inhibition was 30.3% (inactive).
`Cc1nc2c(OCc3cccc(Cl)c3)cccn2c1N(C)CC1CC1` was tested, and the inhibition was 17.1% (inactive).
For `CCOC(=O)c1ccc(-c2ccc3ncnc(N(C)Cc4sccc4C)c3c2)o1`, the inhibition was 26.5% (inactive).
For `O=[N+]([O-])c1cc([N+](=O)[O-])c(Oc2cc(F)cc(F)c2F)cc1NN1CCCCC1`, the inhibition was 11.3% (inactive).
`O=C1OCCN1C(=O)[C@H]1[C@H](c2ccc(Cl)cc2)C(c2cccc(Cl)c2)=NN1c1ccc(Br)cc1` was tested, and the inhibition was 67.3% (active).
For `CN(C(=O)c1ccc(NC(=O)Cc2cccc(NC(=O)C3CCN(C(=O)c4ccccc4)CC3)c2)cc1)C1CC1`, the inhibition was -9.5% (inactive).
With `CC(C)CNC(=O)COC(=O)/C=C/c1ccco1` the inhibition was -7.5% (inactive).
In the case of `O=c1ccc2c(-c3ccccc3S(=O)(=O)O)c3ccc(O)c(O)c3oc-2c1O`, the inhibition was 54.8% (active).
In the case of `COc1ccc(-c2nc3cnccn3c2NC2CCCCC2)cc1-c1cccc(Cl)c1`, the inhibition was 32.3% (inactive) and 25.3% (inactive).
With `Cc1nnc(-c2ccc(Oc3ccc(C)c(C)c3)c([N+](=O)[O-])c2)o1` the inhibition was 21.4% (inactive).
`COc1ccc(N2CCN(S(=O)(=O)c3cc(Br)cnc3N)CC2)cc1` was tested, and the inhibition was -1.1% (inactive).
For `O=C(NCCCCc1ccccc1)C1CC(c2ccc([N+](=O)[O-])cc2)=NO1` (stereo not given), the inhibition was 54.2% (active).
For `CCOC(=O)C(C)n1cnc2c(nnn2-c2ccc(F)cc2)c1=O` (stereo not given), the inhibition was -7.4% (inactive).
With `Cc1ccc(S(=O)(=O)/N=C(/Nc2ccccn2)c2ccc(Cl)cc2)cc1` the inhibition was 2.1% (inactive).
For `CCOC(=O)C1=CN(Cc2ccc(Br)cc2)S(=O)(=O)NC1C` (stereo not given), the inhibition was 9.4% (inactive).
With `O=C(Nc1cccc(-n2cnnn2)c1)c1cccnc1` the inhibition was -7.9% (inactive).
With `CC(=O)c1sc(N/N=C/c2ccc(C(C)C)cc2)nc1C` the inhibition was 58.4% (active).
`CCNC(=O)NNC(=O)C1CC(c2cccs2)=NO1` (stereo not given) was tested, and the inhibition was -1.4% (inactive).
With `O=C(NCCCn1ccnc1)C(=O)NCC1OCCN1S(=O)(=O)c1cc(F)ccc1F` (stereo not given) the inhibition was -10.1% (inactive).
With `Cc1cc(C(=O)OCC(=O)Nc2ccccc2Cl)c(C)o1` the inhibition was 7.5% (inactive).
For `CC(C)(C)OC(=O)NCCCCCNC(=O)c1[nH]cnc1C(=O)Nc1nccs1`, the inhibition was -15.7% (inactive).
In the case of `Cc1ccc(S(=O)(=O)/N=C(/Nc2ccc3[nH]c(=O)[nH]c3c2)c2ccccc2)cc1`, the inhibition was -11.9% (inactive).
`C[C@H](NC(=O)c1nc[nH]c1C(=O)N[C@@H](C)C(=O)OC(C)(C)C)C(=O)OC(C)(C)C` was tested, and the inhibition was -7% (inactive).
With `O=C(NC(=S)NC1CCS(=O)(=O)C1)c1cccc([N+](=O)[O-])c1` (stereo not given) the inhibition was -3.5% (inactive).
With `O=C(c1[nH]ncc1-c1ccc(Cl)cc1)C1CO1` (stereo not given) the inhibition was -22% (inactive).
`CC(NS(=O)(=O)c1ccc(Cl)cc1)C(=O)Nc1ccc2c(c1)OCCO2` (stereo not given) was tested, and the inhibition was -2.1% (inactive).
With `Cc1ccc2c(c1)-c1c(ssc1=S)C(C)(C)N2C(=O)CN1C(=O)c2ccccc2C1=O` the inhibition was 52.2% (active).
With `C/C(=N\NC(=O)c1cccnc1)c1ccc(-n2ccnc2)cc1` the inhibition was -10.3% (inactive).
`O=C1N(c2ccc(Cl)cc2)C(c2ccc(Cl)cc2)N2CCCN12` (stereo not given) was tested, and the inhibition was 21.3% (inactive).
`C[C@@]12C(=O)N(c3cccc(Br)c3)C(=O)N1[C@H](c1ccc(Cl)cc1)[C@@H]1C(=O)N(C3CCCCC3)C(=O)[C@@H]12` was tested, and the inhibition was 93.7% (active).
With `COc1ccc(C2=NN(C(=O)c3ccccc3C(=O)O)C(c3ccccc3O)C2)cc1` (stereo not given) the inhibition was -6.4% (inactive).
With `COc1ccccc1CNC(=O)CCCn1c(=O)c2ccccc2n(CC(=O)NC2CCCC2)c1=O` the inhibition was -7.6% (inactive).
With `CC(=O)c1nn(-c2cccc(Br)c2)cc1C(=O)c1cccc2ccccc12` the inhibition was 27.7% (inactive).
For `O=C(Nc1ccc2ccccc2c1)/C(=C/c1cccc(Br)c1)NC(=O)c1ccco1`, the inhibition was 52.3% (active).
With `COc1ccc(-c2csc3ncnc(Oc4ccc5c(C)cc(=O)oc5c4)c23)cc1` the inhibition was -2.5% (inactive).
`CC(/C=C/c1ccccc1)=N\NC(=O)C1CC1(C)c1ccccc1` (stereo not given) was tested, and the inhibition was 20% (inactive).
In the case of `Cc1cccc(NC(=O)c2cc([N+](=O)[O-])ccc2N2CCN(C)CC2)c1`, the inhibition was 56.8% (active).
`COc1ccccc1-c1nc(C(F)(F)F)c(OC)o1` was tested, and the inhibition was -1.4% (inactive).
`Cc1ccc(N2C(=O)S/C(=C/c3cn(C)c4ccccc34)C2=O)cc1` was tested, and the inhibition was 28.7% (inactive).
In the case of `O=C(Nc1cccc(C(F)(F)F)c1)c1ccc(N2CCNCC2)c([N+](=O)[O-])c1`, the inhibition was -5% (inactive).
With `O=C1[C@H]2[C@@H](c3ccc(C(F)(F)F)cc3)N[C@]3(CCCN(Cc4ccc(Br)cc4)C3=O)[C@H]2C(=O)N1Cc1ccccc1` the inhibition was 41.2% (inactive).
`Fc1ccc2nc(Nc3nc4c(s3)CCCC4)sc2c1` was tested, and the inhibition was 7.4% (inactive).
For `COc1cc(/C=C/c2ccc(/C=C/c3cc(OC)c(OC)c(OC)c3)cc2)cc(OC)c1OC`, the inhibition was 8.2% (inactive).
`CN1CCN(S(=O)(=O)c2ccc(Nc3ccc(F)cc3)nc2)CC1` was tested, and the inhibition was -0.3% (inactive).
`CCCn1c(SCC(=O)Nc2ccc(C)c(S(=O)(=O)N3CCOCC3)c2)n[nH]c1=O` was tested, and the inhibition was -3.3% (inactive).
With `O=C(CCCl)Nc1ccc(S(=O)(=O)NCc2ccco2)cc1` the inhibition was -1.3% (inactive).
With `O=C(CNC(=O)OCc1ccccc1)NC1CCCCNC1=O` (stereo not given) the inhibition was -2.6% (inactive).
For `Nc1c(C(=O)O)cnn1-c1ccccc1`, the inhibition was -1.5% (inactive).
For `Fc1ccc(-n2c(Cc3ccccc3)nnc2SCc2nc(-c3ccc(Cl)cc3)no2)cc1`, the inhibition was 52.6% (active).
With `Cc1ccc2c(c1)NC(=O)[C@@]1(C)[C@@H](c3ccccc3)[C@H]3COc4ccc(Cl)cc4[C@@H]3N1C2=O` the inhibition was 15.6% (inactive).
In the case of `O=C(O)c1ccccc1N=N/C(=N/Nc1cc(S(=O)(=O)O)ccc1O)c1ccccc1`, the inhibition was 3.7% (inactive).
In the case of `O=c1c2ccccc2cnn1Cc1n[nH]c(=S)n1-c1ccccc1F`, the inhibition was -4.3% (inactive).
With `COc1ccc(C2CC(c3ccccc3)=NN2C(=O)c2ccc(Cl)c([N+](=O)[O-])c2)cc1` (stereo not given) the inhibition was 65.8% (active).
With `CCOC(=O)c1ccc(NC(=O)c2nc[nH]c2C(=O)N[C@@H](CCCCNC(=O)OC(C)(C)C)C(=O)OC(C)(C)C)cc1` the inhibition was 85.2% (active).
`COc1ccccc1-n1cnc2cc(NS(=O)(=O)c3ccccc3)ccc21` was tested, and the inhibition was 0.1% (inactive).
For `Cc1csc(SCC(=O)N(c2ccccc2)C(C)C)n1`, the inhibition was -7.2% (inactive).
In the case of `CCC1OC(c2ccc([N+](=O)[O-])cc2)=Nc2ccccc21` (stereo not given), the inhibition was 14.7% (inactive).
For `CC[C@]12c3[nH]c4ccc(Cl)cc4c3CCN1C(=O)[C@@H](CC(=O)NCCN1CCOCC1)C[C@@H]2C(=O)N1CCN(C(=O)C2CC2)CC1`, the inhibition was -7.3% (inactive).
With `CNC[C@@H]1Oc2c(NS(C)(=O)=O)cccc2C(=O)N([C@@H](C)CO)C[C@H]1C` the inhibition was -11.2% (inactive).
With `Cn1ncc2c(NNC(=O)Cc3cccc4ccccc34)ncnc21` the inhibition was -10.1% (inactive).
For `COc1ccc(CNC(=O)C(=O)NCC2OCCN2C(=O)c2ccc(OC)cc2)cc1` (stereo not given), the inhibition was -1.4% (inactive).
With `CC(NC(=O)Nc1cccc([N+](=O)[O-])c1)c1ccc2c(c1)OCO2` (stereo not given) the inhibition was 83.4% (active).
`CCC1NC(=O)c2cccnc2-n2c1nc1ccc(C)cc1c2=O` (stereo not given) was tested, and the inhibition was -5.4% (inactive).
In the case of `CC(=O)Nc1ccc2c3c(ccc([N+](=O)[O-])c13)CC2`, the inhibition was -4% (inactive).
In the case of `Cc1ccc(C)c(Cn2nnc3c(=O)[nH]c(C(=O)Nc4ccc(F)cc4)nc32)c1`, the inhibition was 3.8% (inactive).
With `O=C(NCc1ccco1)/C(=C/c1ccco1)NC(=O)c1ccccc1` the inhibition was -4.1% (inactive).
With `Oc1c(Cl)cc(Cl)c(Cl)c1Cc1c(O)c(Cl)cc(Cl)c1Cl` the inhibition was 83.7% (active).
With `COc1cccc(NC(=O)CN(C)C(=O)c2ccccc2CCc2ccccc2)c1` the inhibition was 23.2% (inactive).
In the case of `CC[C@]12c3[nH]c4ccc(Cl)cc4c3CCN1C(=O)[C@@H](CC(=O)NCCCOC)C[C@@H]2C(=O)N1CCN(C(=O)C2CC2)CC1`, the inhibition was -5.2% (inactive).
In the case of `COc1ccc(NS(=O)(=O)c2ccc(N3CCOCC3)c(NC(=O)/C=C/C(=O)O)c2)cc1`, the inhibition was -5.8% (inactive).
